# Source: PubChem
# A selection: hits, their analogues and other compounds. The true share with any hit is near 11%.
# Pf growth 48h – Primary qHTS for delayed death inhibitors of the malarial parasite plastid, 48 hour incubation | P. falciparum luciferase growth in erythrocytes, 48 h | Potency, µM (doses to about 28.7 µM), most hits filed as inhibitors | 310,000 compounds, 5.9% hits | AID 504832, 2011
#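 Luminescence readout; reporter = integrated firefly luciferase in P. falciparum. RBC culture at 2% hematocrit, 0.1% parasitemia final, 37 C/5% CO2; decreased signal taken as growth inhibition.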
# Sm TGR block – qHTS Assay for the Inhibitors of Schistosoma Mansoni Peroxiredoxins. Schistosoma mansoni thioredoxin glutathione reductase (TGR), Q962Y6. purified TGR, DTNB reduction, TNB absorbance 405 nm. Potency, µM (series often up to 114 µM), actives largely listed as inhibitors. 360,000 compounds, 3% hits; note: nearly all actives have a fitted effect of over 60% in size
#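 TGR 20 nM + NADPH 100 uM (dispensed conc.), cpd preinc 15 min RT; start with NADPH (500 uM addition) then DTNB (15 mM addition). Kinetic TNB absorbance, 405 nm filter. Four-parameter Hill fit across titration.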
# NS1 function inh – qHTS Assay for Inhibitors of Influenza NS1 Protein Function | Potency, µM (highest dose often 46.1 µM) | 270,000 compounds, 0.4% hits; calls by dose curve; note: actives are rising curves; nearly all actives have a fitted effect of over 50% in size
#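 Recovery from NS1-induced slow growth read by OD600 in budding yeast switched to galactose assay medium (pH 6.0, -URA) at 1:100 dilution. Compound 23 nl per well; the matching strain lacking NS1 serves as control.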
# Pf growth 96h – Primary qHTS for delayed death inhibitors of the malarial parasite plastid, 96 hour incubation; 320,000 compounds, 6.9% hits; P. falciparum luciferase reporter growth, 96 h; Potency, µM (top dose mostly 28.7 µM), usual class: inhibitors; AID 504834, 2011
#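 Infected RBCs, 2% Hct / 0.05% parasitemia final; luciferase-reporter P. falciparum; cpd 96 h, 37 C, 5% CO2; luciferase detection reagent; luminescence.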
# AMA1-RON2 inh – qHTS for Inhibitors of AMA1-RON; Towards Development of Antimalarial Drug Lead: Primary Screen; AID 720542, 2013; Potency, µM (doses to about 58.2 µM), hits mostly inhibitors; Plasmodium falciparum AMA1 (3D7) - RON2 peptide interaction; 360,000 compounds, 0.2% hits; AlphaScreen AMA1-biotinylated RON2 peptide binding; note: nearly all actives have a fitted effect of over 45% in size
#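 AMA1 (3D7) with his tag at 25 nM final met compounds first, then biotinylated RON2 peptide at 25 nM; detection used donor plus acceptor beads, 10 µg/mL apiece, read by AlphaScreen after 30 min at room temperature.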
# Numbers stand for hits; - = inactive; ? = inconclusive; . = no result shown; [ ] = remark or other dose. Unless noted, calls come from the whole dose curve; as a rule, active = well fitted curve in the direction sought with a large enough effect; inconclusive = small, poorly fitted or top-dose-only effect, or another doubt; inactive = no such curve, though single readings can be large; an effect the other way counts as inactive or inconclusive.
SMILES,Pf growth 48h,Sm TGR block,NS1 function inh,Pf growth 96h,AMA1-RON2 inh
CC1SC(c2ccc(F)cc2)N(CCc2ccccc2)C1=O (stereo not given),-[0.00184 µM],-,-,-,-
CCOc1ccc2oc(=O)cc(CN3CCN(c4ccc(Cl)cc4)CC3)c2c1,.,-,.,.,.
COc1cccc(NC(=O)CCCCCN2C(=O)[C@@H]3Cc4ccccc4CN3C2=O)c1,?,-,-,12µM,-
Cc1ccc(NC(=O)c2cc3c(-c4ccccc4)nn(-c4ccccc4)c3s2)cc1,.,-,.,.,.
CC1CCN(S(=O)(=O)c2cccc(C(=O)NC3CCCC3)c2)CC1,-,-,-,-,-
CC(C)N(Cc1ccccc1)C(=O)COC(=O)c1c(F)cccc1F,.,.,.,.,-
CCCc1ccc(C(C)NC(=S)NCc2ccc(F)cc2)cc1 (stereo not given),?,?,-,12µM,-
COc1ccc(/C=C/CN2CCN(Cc3cccc(OC)c3)C(CCO)C2)cc1 (stereo not given),?,-,-,?,-
C[C@H](NC(=O)c1[nH]cnc1C(=O)N[C@H](C)c1ccccc1)c1ccccc1,?,-,.,-,-
CC(=O)Nc1sc2c(c1C(c1ccc(Cl)cc1)N1CCOCC1)CCCC2 (stereo not given),.,-,-,1.31µM,-
CC(C)Nc1nc(NC(C)C)nc(N(C)C(N)=O)n1,-,-,-,12µM,-
Nc1nc(CN2CCC(Cc3ccccc3)CC2)nc(Nc2ccccc2)n1,.,-,-,7.4µM,-
CCOC(=O)C1=C(CN2CCN(C(=O)c3ccco3)CC2)NC(=O)NC1c1ccc(Cl)cc1 (stereo not given),3.7µM,-,-,?,-
CC1CN(S(=O)(=O)c2cccc(C(=O)NCCC3=CCCCC3)c2)CC(C)O1 (stereo not given),?,-,.,?,-
COc1ccc(C2SCC(=O)N2c2nnc(C34CC5CC(CC(C5)C3)C4)s2)cc1 (stereo not given),-,-,-,-,-
CCn1nc(C)cc1C(=O)Sc1ccc(C)cc1,-,18µM,-,-,-
COc1ccc(OCC(=O)N2CCN(c3nnc(-c4ccc(C)cc4)c4ccccc34)CC2)cc1,?,-,-,?,-
COCCNC(=O)c1ccc(Cn2c(=S)[nH]c3cc4c(cc3c2=O)OCO4)cc1,?,-,-,-,-
O=C1CSc2ccc(S(=O)(=O)N3CCN(c4ccccc4F)CC3)cc2N1,?,-,-,13.1µM,-
CCc1cc(=O)oc2c(CNCc3c(F)cccc3Cl)c(O)ccc12,9.28µM,-,-,?,-
CCOc1cc(C2NC(=O)N(C)C(C)=C2C(=O)OC)cc(Br)c1O (stereo not given),13.1µM,50.1µM,-,-,-
COc1ccc(C(=O)NC(=S)Nc2ccc(N3CCN(C(C)=O)CC3)cc2)cc1[N+](=O)[O-],?,8.91µM,-,-,-
O=C(NC1CCN(c2ncccn2)CC1)c1ccccc1Cl,-,-,-,10µM,-
O=C(Nc1ccccc1N1CCN(C(=O)c2ccccc2)CC1)c1ccc(Cl)cc1,?,-,.,-,-
O=C(CN1CCCCC1)Nc1ccc(NC(=O)c2ccccc2Cl)cc1Cl,-,-,-,15µM,-
COc1cc2c(c(OC)c1OC)-c1c(cc3c(c1OC)OCO3)[C@@H](OC(C)=O)[C@H](C)[C@H](C)C2,13µM,-,?,10µM,-
COc1ccc(-n2nnc3c(SCC(=O)Nc4ccc5c(c4)OCCO5)ncnc32)cc1,-,-,-,.,.
Cc1onc(-c2ccccc2Cl)c1C(=O)O/N=C(\N)c1cccc([N+](=O)[O-])c1,.,.,.,.,-
CCOC(=O)c1ccc2c(c1)n(CCCS(=O)(=O)[O-])c(/C=C/c1ccc(Cl)cc1)[n+]2CC,9.3µM,-,-,?,-
